# Values joined by “and” are separate entries in the source; they are usually repeats but may differ in a detail not shown here. Equal values may be shown once. Inconclusive results are not listed. Active and inactive are the calls of the source. Cut-off read from the data, not from the text of the source, unless noted: active = inhibition above about 80%; inactive = the rest.
# Legend:
# [1] = target: Mitogen-activated protein kinase 7 (Homo sapiens) (UniProt Q13164); experiment: Gal4-ERK5 driven luciferase induction – cell-based, HTS, primary screen (AID 1508626;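 active = luciferase signal above three times the same-plate solvent-only control wells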;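 note: luciferase driven by Gal4-ERK5 fusion binding five Gal4 sites before minimal TATA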); details: HeLa Gal4-ERK5 transactivation, 18 h, at 5 µM, stronger effect = higher value
# Chain of Mitogen-activated protein kinase 7 (Homo sapiens) (Q13164 whole entry, looked up, the tested form may be a part): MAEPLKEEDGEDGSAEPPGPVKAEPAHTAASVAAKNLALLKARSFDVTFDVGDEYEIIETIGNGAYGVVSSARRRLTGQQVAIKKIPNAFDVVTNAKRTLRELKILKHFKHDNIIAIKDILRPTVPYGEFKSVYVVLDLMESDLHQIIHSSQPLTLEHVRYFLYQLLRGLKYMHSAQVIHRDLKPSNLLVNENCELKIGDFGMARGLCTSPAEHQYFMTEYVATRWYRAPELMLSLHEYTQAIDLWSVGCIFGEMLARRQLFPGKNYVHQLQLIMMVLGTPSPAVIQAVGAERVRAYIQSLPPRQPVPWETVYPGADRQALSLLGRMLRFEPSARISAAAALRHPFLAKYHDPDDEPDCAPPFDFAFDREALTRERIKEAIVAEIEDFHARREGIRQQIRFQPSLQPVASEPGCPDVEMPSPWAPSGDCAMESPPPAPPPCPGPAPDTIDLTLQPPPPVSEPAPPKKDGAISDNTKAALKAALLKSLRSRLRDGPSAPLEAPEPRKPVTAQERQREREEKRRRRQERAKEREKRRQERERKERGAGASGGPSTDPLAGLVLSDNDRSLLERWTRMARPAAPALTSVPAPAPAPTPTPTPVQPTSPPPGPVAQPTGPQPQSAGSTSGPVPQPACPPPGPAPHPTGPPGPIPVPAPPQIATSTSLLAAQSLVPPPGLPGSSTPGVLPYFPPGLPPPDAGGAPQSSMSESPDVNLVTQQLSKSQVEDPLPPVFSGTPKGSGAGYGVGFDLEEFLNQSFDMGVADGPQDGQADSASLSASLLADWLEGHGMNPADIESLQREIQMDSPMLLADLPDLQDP
# [2] = galactose survival enhancers in mitochondrial complex I cybrids – cell-based, galactose medium, ATP luminescence, primary screen (AID 1645843;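 active = z-score of at least 1.8 in each of two replicates, scored against plate mean and spread of sample wells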;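 note: positive z means more ATP and so rescue of galactose-driven cybrid death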); details: complex I mutant cybrid cells, 72 h, stronger effect = higher value
# [3] = target: ATP-dependent translocase ABCB1 (Homo sapiens) (UniProt P08183); experiment: P-glycoprotein substrate transport blockade – cell-based (AID 377; in the data active = fluorescence slope change above about 50%); details: MDR1-expressing cells, fluorescent substrate accumulation slope; stronger effect = higher value; concentration not given here
# Chain of ATP-dependent translocase ABCB1 (Homo sapiens) (P08183 whole entry, looked up): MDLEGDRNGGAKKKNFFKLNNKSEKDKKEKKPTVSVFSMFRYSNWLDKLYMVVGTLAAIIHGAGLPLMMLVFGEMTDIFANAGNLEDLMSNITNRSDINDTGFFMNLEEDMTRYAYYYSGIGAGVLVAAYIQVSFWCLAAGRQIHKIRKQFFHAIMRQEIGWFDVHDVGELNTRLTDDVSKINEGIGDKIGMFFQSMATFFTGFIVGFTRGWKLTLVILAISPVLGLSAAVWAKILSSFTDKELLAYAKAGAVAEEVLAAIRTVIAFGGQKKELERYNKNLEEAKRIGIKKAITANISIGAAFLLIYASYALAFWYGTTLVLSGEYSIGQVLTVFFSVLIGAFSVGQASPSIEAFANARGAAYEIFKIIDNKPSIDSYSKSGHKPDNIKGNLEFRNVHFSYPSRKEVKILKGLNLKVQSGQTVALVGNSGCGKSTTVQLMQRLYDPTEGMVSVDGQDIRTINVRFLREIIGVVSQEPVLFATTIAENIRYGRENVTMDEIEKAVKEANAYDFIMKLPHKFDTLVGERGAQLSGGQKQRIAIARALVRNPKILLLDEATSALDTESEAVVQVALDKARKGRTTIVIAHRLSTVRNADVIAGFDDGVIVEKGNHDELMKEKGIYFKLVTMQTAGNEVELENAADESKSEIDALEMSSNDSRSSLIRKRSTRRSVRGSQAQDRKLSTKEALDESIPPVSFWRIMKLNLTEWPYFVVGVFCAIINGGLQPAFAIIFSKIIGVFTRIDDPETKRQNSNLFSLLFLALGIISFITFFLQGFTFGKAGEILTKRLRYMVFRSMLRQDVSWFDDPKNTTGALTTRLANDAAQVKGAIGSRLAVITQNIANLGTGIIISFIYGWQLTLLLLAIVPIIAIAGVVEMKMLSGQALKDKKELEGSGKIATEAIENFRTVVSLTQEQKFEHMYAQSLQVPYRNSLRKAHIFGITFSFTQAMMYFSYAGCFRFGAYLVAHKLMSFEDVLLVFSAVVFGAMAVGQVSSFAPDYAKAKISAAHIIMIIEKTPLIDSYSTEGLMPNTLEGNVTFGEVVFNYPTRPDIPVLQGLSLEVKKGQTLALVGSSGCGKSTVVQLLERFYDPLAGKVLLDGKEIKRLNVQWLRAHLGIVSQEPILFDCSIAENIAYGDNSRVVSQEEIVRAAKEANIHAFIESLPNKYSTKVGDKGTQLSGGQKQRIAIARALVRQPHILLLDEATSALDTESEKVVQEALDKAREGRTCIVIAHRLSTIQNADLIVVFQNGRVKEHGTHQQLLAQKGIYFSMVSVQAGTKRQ
# [4] = viability loss in pontine glioma line – cell-based, SU-DIPG-IV, MIPE4.0, CellTiter-Glo, qHTS, dose response (AID 1347063; cut-off not given, nearly all actives have AC50 up to about 30 µM;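 note: compound exposure lasted 48 hours before the viability readout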); details: CellTiter-Glo ATP luminescence
# [5] = growth inhibition of DIPG cells – cell-based, MIPE4.0 library, CellTiter-Glo luminescence, qHTS (AID 1347066; cut-off not given, nearly all actives have AC50 up to about 30 µM;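 note: cells exposed to compound for 48 hours before readout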); details: SU-DIPG-VI viability, CellTiter-Glo ATP luminescence
# [6] = growth inhibition, single agents and combos, LFS_MB_1R, cell-based, cisplatin or BGB combos, synergistic combos for chromothripsis tumors (AID 1671452); details: LFS_MB_1R medulloblastoma cells, stronger effect = higher value;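 note: cells exposed for 96 hours before readout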
# [7] = growth inhibition, single agents and combos, CRL2098, cell-based, BGB or cisplatin IC20 combos, synergistic combos for chromothripsis tumors (AID 1671454); details: CRL2098 osteosarcoma cells, drug combinations, stronger effect = higher value;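 note: cells exposed for 96 h before readout; 0% = vehicle DMSO and 100% = killing by high DMSO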
# [8] = growth inhibition, single agents and combos, HD-MB03, cell-based, BGB or cisplatin IC20 combos, synergistic combos for chromothripsis tumors (AID 1671455; in the data active = inhibition above about 83%;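 note: 0% = vehicle DMSO and 100% = high DMSO as cytotoxic control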); details: HD-MB03 medulloblastoma cells, stronger effect = higher value
# [9] = growth inhibition, single agents and combos, UWB1.289, cell-based, BGB or cisplatin combos, synergistic combos for chromothripsis tumors (AID 1671456); details: UWB1.289 ovarian carcinoma cells, stronger effect = higher value;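 note: cells exposed to compound for four days; 0% = vehicle DMSO and 100% = killing by high DMSO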
# [10] = growth inhibition, single agents and combos, LFS_MB_2R, cell-based, cisplatin combos, synergistic combos for chromothripsis tumors (AID 1671457); details: LFS_MB_2R medulloblastoma cells, stronger effect = higher value;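 note: cells exposed to compound for four days before readout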
# [11] = UWB1.289_BRCA1 ovarian cancer growth, cell-based, BGB or cisplatin combinations (AID 1671459); details: UWB1.289 BRCA1 ovarian carcinoma, drug combinations, stronger effect = higher value
# [12] = drug combination toxicity in non-malignant astrocytes – cell-based, BGB or cisplatin IC20 combos, cytotoxicity control for chromothriptic childhood tumor combination screen (AID 1671460); details: Human astrocytes, viability inhibition, drug combinations, at 0.5 µM, stronger effect = higher value;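 note: cells exposed to compounds for 96 hours before viability readout; 0% = vehicle and 100% = killing control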
# [13] = BT084 cell growth, single and combined drugs, ICGC_MB145, cisplatin and BGB IC40 combos (AID 1671461); details: BT084 medulloblastoma cells, drug combinations, stronger effect = higher value;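 note: cells exposed to drugs for 96 hours; 0% = vehicle DMSO and 100% = high DMSO full killing control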
# [14] = RCMB18 cell growth, single agent and combined, cisplatin and BGB IC40 combos (AID 1671462); details: RCMB18 medulloblastoma cells, stronger effect = higher value;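 note: cells exposed to compound for four days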
# [15] = CRL1545 cell growth, single agent and combined, cisplatin and BGB IC20 combos (AID 1671464); details: CRL1545 osteosarcoma cells, stronger effect = higher value;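 note: cells exposed to compound for 96 hours before readout; 0% = vehicle DMSO and 100% = high DMSO killing control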
# [16] = viability loss in pontine glioma line – cell-based, JHH-DIPG-1, MIPE4.0, CellTiter-Glo, qHTS, dose response (AID 1347062; cut-off not given, nearly all actives have AC50 up to about 27 µM;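 for AC50: cells exposed to compound for two days before readout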); details: JHH-DIPG-1 viability, CellTiter-Glo ATP luminescence
# [17] = viability loss in pontine glioma line – cell-based, SU-DIPG-XIII, MIPE5.0, CellTiter-Glo, qHTS, dose response (AID 1347064; cut-off not given, nearly all actives have AC50 up to about 23 µM;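 for AC50: cells exposed to compound for 48 hours before the viability read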); details: CellTiter-Glo ATP luminescence
# [18] = viability loss in pontine glioma line – cell-based, SU-DIPG-XXV, MIPE5.0, CellTiter-Glo, qHTS, dose response (AID 1347065; cut-off not given, nearly all actives have AC50 up to about 26 µM;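 note: cells exposed to compound for 48 hours before ATP readout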); details: CellTiter-Glo ATP luminescence
# [19] = JHH-DIPG-1 glioma cell viability, MIPE5.0 library, CellTiter-Glo luminescence, qHTS (AID 1347067; cut-off not given, nearly all actives have AC50 up to about 26 µM;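 note: cells exposed to compound for 48 hours before readout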); details: JHH-DIPG-1 glioma viability, CellTiter-Glo ATP luminescence
# [20] = growth inhibition of DIPG cells – cell-based, MIPE5.0 library, qHTS (AID 1347068; cut-off not given, nearly all actives have IC50 up to about 30 µM;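 for IC50: cells exposed to compound for 48 hours before viability readout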); details: SU-DIPG-XXV viability
# [21] = measured here: combination with cisplatin, at 0.5 µM
# [22] = measured here: combination with cisplatin, at 5 µM
smiles,measurement,setting,value
CNCCCC1c2ccccc2C=Cc2ccccc21,luciferase signal,[1],40 AU (inactive)
same,z-score,[2],-1.15 (inactive)
N=C(N=C(N)N)N1CCOCC1,fluorescence slope change,[3],25.2% (inactive)
same,outcome,[4],inactive
same,outcome,[5],inactive
same,z-score,[2],0.495 (inactive)
same,inhibition,[6]; at 0.5 µM,-2.71% (inactive)
same,inhibition,"[6]; measured here: combination with BGB IC40, at 0.05 µM",2.02%
same,inhibition,[6]; [21],8.46%
same,inhibition,[6]; [22],-12.4%
same,inhibition,[7]; at 0.5 µM,-24.9% (inactive)
same,inhibition,"[7]; measured here: combination with BGB at IC20, at 0.5 µM",-15.5%
same,inhibition,"[7]; measured here: combination with cisplatin at IC20, at 0.5 µM",-34.6%
same,inhibition,[8]; at 0.5 µM,-2.36% (inactive)
same,inhibition,"[8]; measured here: combo with BGB at IC20, at 0.5 µM",3.57%
same,inhibition,"[8]; measured here: combo with cisplatin at IC20, at 0.5 µM",-15.2%
same,inhibition,[9]; at 0.5 µM,6.16% (inactive)
same,inhibition,"[9]; measured here: inhibition with BGB combination, at 0.05 µM",-1.97%
same,inhibition,"[9]; measured here: inhibition with cisplatin combination, at 0.05 µM",3.05%
same,inhibition,[10]; at 0.5 µM,6.81% (inactive)
same,inhibition,[10]; [21],8.19%
same,inhibition,[10]; [22],-31.5%
same,inhibition,"[11]; BGB combination, concentration series, at 5 µM",1.52%
same,inhibition,[11]; at 0.5 µM,3.22% (inactive)
same,inhibition,"[11]; cisplatin combination, concentration series, at 5 µM",4.22%
same,inhibition,[12],2.04% (inactive)
same,inhibition,[12]; measured here: combo with BGB IC20,7.42%
same,inhibition,[12]; measured here: combo with cisplatin IC20,-4.5%
same,inhibition,[13]; at 0.5 µM,3.57% (inactive)
same,inhibition,"[13]; cisplatin combination, at 0.5 µM",-9.16%
same,inhibition,"[13]; cisplatin combination, at 5 µM",7.43%
same,inhibition,"[13]; measured here: BGB IC40 combination 0.05 uM, at 0.05 µM",0.739%
same,inhibition,"[13]; single agent, at 5 µM",-12.3%
same,inhibition,[14]; at 0.5 µM,5.29% (inactive)
same,inhibition,"[14]; cisplatin combo, at 5 µM",-26%
same,inhibition,"[14]; measured here: BGB IC40 combination, at 0.05 µM",-14.8%
same,inhibition,[14]; [21],25.2%
same,inhibition,"[14]; single agent, at 5 µM",-13.7%
same,inhibition,[15]; at 0.5 µM,2.6% (inactive)
same,inhibition,"[15]; measured here: with BGB IC20 combination, at 0.5 µM",-18.7%
same,inhibition,"[15]; measured here: with cisplatin IC20 combination, at 0.5 µM",11.3%
same,inhibition,"[15]; single agent, at 0.05 µM",0.225%
same,inhibition,"[15]; single agent, at 5 µM",8.11%
NCCCNCCSP(=O)(O)O,luciferase signal,[1],52 AU (inactive)
same,z-score,[2],0.585 (inactive) and 0.25 (inactive)
O=C(O)CN(CCN(CC(=O)O)CC(=O)O)CCN(CC(=O)O)CC(=O)O,z-score,[2],4.38 (active)
Nc1cc(C(Cl)=C(Cl)Cl)c(S(N)(=O)=O)cc1S(N)(=O)=O,outcome,[16],inactive
same,outcome,[4],inactive
same,outcome,[17],inactive
same,outcome,[18],inactive
same,outcome,[5],inactive
same,outcome,[19],inactive
same,outcome,[20],inactive
CN(N=O)C(=O)N[C@@H]1[C@@H](O)[C@H](O)[C@@H](CO)O[C@@H]1O,outcome,[17],inactive
same,outcome,[18],inactive
same,outcome,[19],inactive
same,outcome,[20],inactive
same,luciferase signal,[1],120 AU (inactive)
COc1c(C)c2c(c(O)c1C/C=C(\C)CCC(=O)OCCN1CCOCC1)C(=O)OC2,outcome,[5],inactive
same,z-score,[2],1.7 (inactive)
CC(=O)c1ccc2c(c1)N(CCCN(C)C)c1ccccc1S2,fluorescence slope change,[3],72% (active)
same,luciferase signal,[1],32 AU (inactive)
same,z-score,[2],-0.995 (inactive)
COc1cc2ncnc(Nc3ccc(F)c(Cl)c3)c2cc1OCCCN1CCOCC1,AC50,[16],19.1 µM (active)
same,AC50,[4],10.8 µM (active)
same,outcome,[17],inactive
same,outcome,[18],inactive
same,AC50,[5],38.2 µM (active)
same,outcome,[19],inactive
same,outcome,[20],inactive
same,z-score,[2],-0.29 (inactive) and 0.3 (inactive)
O=[N+]([O-])c1ccc(O)c2ncccc12,AC50,[17],3.32 µM (active)
same,AC50,[18],9.34 µM (active)
same,AC50,[19],2.95 µM (active)
same,IC50,[20],23.5 µM (active)
CC(=O)NCCCS(=O)(=O)O,outcome,[17],inactive
same,outcome,[18],inactive
same,outcome,[20],inactive
same,luciferase signal,[1],52 AU (inactive)

# — PubChem BioAssay
